Common to all, as to test: universal protein binding microarray (PBM); transcription factors of Arabidopsis thaliana; high values mean tight binding
Assay [1] deals with GST-NTL6(1-168) (Arabidopsis thaliana, UniProt Q9SCK6 1-168). As to conditions: protein: recombinant; tags: GST; chain copies: 2; dsDNA, one strand shown. The method in brief:
(§1)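 Binding is expressed as the normalised enrichment score (E-score). Proteins carrying a GST tag, whether NAC-domain, full-length or DNA-binding-domain forms, were induced in cells, and zinc acetate was added for zinc-finger proteins. After purification on glutathione–Sepharose 4B and quantification by A280 or anti-GST western blot, each was applied in duplicate at 200 to 500 nM final to custom all-10-mer Agilent 4 × 180K arrays made double-stranded by primer extension. Gapped and ungapped 8-mers were scored.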

Assay [2] addresses T1, GST-ANAC055(1-171) (Arabidopsis thaliana, UniProt Q9LDY8 1-171).
T1 sequence: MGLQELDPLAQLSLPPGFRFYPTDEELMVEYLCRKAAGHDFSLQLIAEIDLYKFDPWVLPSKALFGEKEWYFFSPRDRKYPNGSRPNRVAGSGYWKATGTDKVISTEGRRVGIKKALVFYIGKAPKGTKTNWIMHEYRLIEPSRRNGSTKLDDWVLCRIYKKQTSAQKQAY
As to conditions: protein: recombinant; tags: GST; chain copies: 2; dsDNA, one strand shown. The essentials: as §1

The target of assay [3] is T2, GST-ATAF1 NAC domain (Arabidopsis thaliana, UniProt Q39013 7-158).
T2 sequence: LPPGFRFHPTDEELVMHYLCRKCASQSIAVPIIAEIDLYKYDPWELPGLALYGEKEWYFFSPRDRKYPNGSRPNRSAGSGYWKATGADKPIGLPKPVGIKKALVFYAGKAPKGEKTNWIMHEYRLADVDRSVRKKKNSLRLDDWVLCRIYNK
The following applies: protein: recombinant; tags: GST; chain copies: 2; dsDNA, one strand shown. The method in brief: as §1

In assay [4] the target is T3, GST-ANAC092(1-285) full length (Arabidopsis thaliana, UniProt Q9FKA0 1-285).
T3 sequence: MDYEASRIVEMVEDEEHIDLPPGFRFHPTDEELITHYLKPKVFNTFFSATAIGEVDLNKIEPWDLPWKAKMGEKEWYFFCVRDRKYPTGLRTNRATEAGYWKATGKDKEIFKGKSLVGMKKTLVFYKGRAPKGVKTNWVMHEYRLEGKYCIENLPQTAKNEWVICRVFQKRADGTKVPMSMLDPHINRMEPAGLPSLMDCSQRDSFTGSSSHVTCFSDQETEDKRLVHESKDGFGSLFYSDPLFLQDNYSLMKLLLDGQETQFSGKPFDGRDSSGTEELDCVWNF
As to conditions: protein: recombinant; tags: GST; chain copies: 2; dsDNA, one strand shown. The essentials:
as §1

Assay [5] addresses T4, GST-NST2(1-184) (Arabidopsis thaliana, UniProt Q9M274 1-184).
T4 sequence: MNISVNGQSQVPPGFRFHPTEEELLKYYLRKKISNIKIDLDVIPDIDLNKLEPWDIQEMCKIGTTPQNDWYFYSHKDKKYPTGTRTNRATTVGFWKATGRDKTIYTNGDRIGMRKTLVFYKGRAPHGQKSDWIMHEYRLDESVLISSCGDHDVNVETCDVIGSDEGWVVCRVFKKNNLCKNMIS
As to conditions: protein: recombinant; tags: GST; chain copies: 2; dsDNA, one strand shown. The essentials:
as §1

Assay [6] has as its target T5, GST-SND1(1-203) (Arabidopsis thaliana, UniProt Q9LPI7 1-203).
T5 sequence: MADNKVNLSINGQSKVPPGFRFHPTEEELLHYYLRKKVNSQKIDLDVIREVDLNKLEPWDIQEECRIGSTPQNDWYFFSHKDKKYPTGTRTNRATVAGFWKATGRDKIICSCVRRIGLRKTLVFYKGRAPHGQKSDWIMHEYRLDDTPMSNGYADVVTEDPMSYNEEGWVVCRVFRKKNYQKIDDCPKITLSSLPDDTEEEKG
As to conditions: protein: recombinant; tags: GST; chain copies: 2; dsDNA, one strand shown. The method in brief: as §1

Assay [7] concerns the target T6, GST-VND3 NAC domain (Arabidopsis thaliana, UniProt Q9FH59 12-162).
T6 sequence: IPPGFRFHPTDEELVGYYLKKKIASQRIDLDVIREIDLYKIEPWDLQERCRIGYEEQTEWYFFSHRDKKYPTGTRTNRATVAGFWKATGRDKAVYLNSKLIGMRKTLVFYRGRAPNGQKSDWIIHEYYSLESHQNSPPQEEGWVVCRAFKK
As to conditions: protein: recombinant; tags: GST; chain copies: 2; dsDNA, one strand shown. The essentials:
as §1

Assay [8] deals with T7, GST-VND7 NAC domain (Arabidopsis thaliana, UniProt Q9C8W9 9-158).
T7 sequence: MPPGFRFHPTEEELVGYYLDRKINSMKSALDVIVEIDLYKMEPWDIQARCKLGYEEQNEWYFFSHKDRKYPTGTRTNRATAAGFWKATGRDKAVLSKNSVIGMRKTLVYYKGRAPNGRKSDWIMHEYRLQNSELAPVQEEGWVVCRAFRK
The following applies: protein: recombinant; tags: GST; chain copies: 2; dsDNA, one strand shown. The essentials:
as §1

Assay [9] has as its target GST-WRKY1(266-371) (Arabidopsis thaliana, UniProt Q9SI37 266-371). As to conditions: protein: recombinant; tags: GST; dsDNA, one strand shown. The essentials: as §1
The target of assay [10] is T8, GST-ANAC019 NAC domain (Arabidopsis thaliana, UniProt Q9C932 14-162).
T8 sequence: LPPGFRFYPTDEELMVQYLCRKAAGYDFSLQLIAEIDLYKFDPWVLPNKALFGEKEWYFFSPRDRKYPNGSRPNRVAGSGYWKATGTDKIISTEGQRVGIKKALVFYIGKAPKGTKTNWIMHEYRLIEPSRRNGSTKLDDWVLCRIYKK
As to conditions: protein: recombinant; tags: GST; chain copies: 2; dsDNA, one strand shown. The essentials: as §1

Assay [11] concerns the target T9, GST-ANAC092(1-176) (Arabidopsis thaliana, UniProt Q9FKA0 1-176).
T9 sequence: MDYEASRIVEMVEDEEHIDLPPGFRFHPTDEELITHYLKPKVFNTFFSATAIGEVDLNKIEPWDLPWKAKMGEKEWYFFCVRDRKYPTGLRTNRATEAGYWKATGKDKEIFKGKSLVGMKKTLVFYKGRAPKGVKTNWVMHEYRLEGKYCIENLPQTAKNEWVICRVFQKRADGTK
The following applies: protein: recombinant; tags: GST; chain copies: 2; dsDNA, one strand shown. The method in brief: as §1

In assay [12] the target is T10, GST-NAP(1-166) (Arabidopsis thaliana, UniProt O49255 1-166).
T10 sequence: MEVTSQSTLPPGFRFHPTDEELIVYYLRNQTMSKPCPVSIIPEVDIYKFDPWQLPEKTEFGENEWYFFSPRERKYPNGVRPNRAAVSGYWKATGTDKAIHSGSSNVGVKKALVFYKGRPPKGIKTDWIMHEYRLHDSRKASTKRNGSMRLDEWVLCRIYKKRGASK
As to conditions: protein: recombinant; tags: GST; chain copies: 2; dsDNA, one strand shown. The essentials:
as §1

The target in assay [13] is T11, GST-NTL8 NAC domain (Arabidopsis thaliana, UniProt Q9XIN7 14-156).
T11 sequence: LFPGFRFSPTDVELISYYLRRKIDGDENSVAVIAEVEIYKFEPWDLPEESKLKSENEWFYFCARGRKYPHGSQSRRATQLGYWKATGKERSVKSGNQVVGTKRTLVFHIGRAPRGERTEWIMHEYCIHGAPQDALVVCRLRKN
The following applies: protein: recombinant; tags: GST; chain copies: 2; dsDNA, one strand shown. The essentials: as §1

The record followed here is publication PMC4081100, “A DNA-binding-site landscape and regulatory network analysis for NAC transcription factors in Arabidopsis thaliana”.

Sequence of GST-WRKY1(266-371) (Q9SI37 266-371): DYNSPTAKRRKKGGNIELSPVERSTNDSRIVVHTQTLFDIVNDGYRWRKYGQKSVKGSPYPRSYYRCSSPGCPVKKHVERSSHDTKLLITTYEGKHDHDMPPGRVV
Sequence of GST-NTL6(1-168) (Q9SCK6 1-168): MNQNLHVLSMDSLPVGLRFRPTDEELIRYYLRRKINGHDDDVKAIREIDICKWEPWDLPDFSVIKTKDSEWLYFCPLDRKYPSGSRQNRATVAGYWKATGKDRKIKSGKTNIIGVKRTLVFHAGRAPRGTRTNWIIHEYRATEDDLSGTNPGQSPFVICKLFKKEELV

For the sequence TAAGTCAA, the binding signal was determined as 0.268 E-score in [1]; 0.121 E-score in assay [2]; 0.208 E-score in assay [3]; 0.158 E-score in assay [4]; 0.172 E-score in assay [5]; 0.175 E-score in [6]. Moreover, the binding signal in assay [7] was found to be 0.0988 E-score; in assay [8], 0.145 E-score; in [9], 0.483 E-score.

With AGTTTGAC, the binding signal in assay [1] was 0.0778 E-score; in [10] it was 0.068 E-score; in assay [2] it was 0.118 E-score; in assay [3], 0.122 E-score; in assay [6], 0.069 E-score; in assay [7], 0.0521 E-score. Further, the binding signal in assay [8] was found to be 0.095 E-score; in [9] it was 0.48 E-score.

With CTTGCGTA, the binding signal is 0.471 E-score in [11]; 0.382 E-score in [10]; 0.306 E-score in assay [2]; 0.317 E-score in assay [3]; 0.474 E-score in assay [4]; 0.386 E-score in assay [12]. In addition, the binding signal in assay [5] was determined as 0.332 E-score; in assay [13], 0.0618 E-score; in assay [6] it was 0.479 E-score; in assay [7] it was 0.416 E-score; in assay [8], 0.394 E-score; in [9] it was 0.0686 E-score.

Take ACACACGC: the binding signal in assay [11] is 0.37 E-score; in assay [1], 0.0666 E-score; in [10], 0.169 E-score; in assay [2], 0.199 E-score; in [3], 0.135 E-score; in assay [4], 0.423 E-score. Further, the binding signal is 0.0855 E-score in [12]; 0.221 E-score in [5]; 0.221 E-score in assay [6]; 0.198 E-score in [7]; 0.213 E-score in assay [8].

As to ATACGAAA, the binding signal in assay [11] stood at 0.393 E-score; in assay [1], 0.184 E-score; in [10], 0.166 E-score; in assay [2], 0.202 E-score; in [3], 0.259 E-score; in [4], 0.421 E-score. Besides, the binding signal in [12] stood at 0.251 E-score; in assay [5], 0.271 E-score; in assay [6], 0.239 E-score; in [7], 0.296 E-score; in assay [8], 0.205 E-score.

As to TAACGTGA, the binding signal in [11] was found to be 0.42 E-score; in [1], 0.0647 E-score; in assay [10], 0.144 E-score; in assay [2], 0.213 E-score; in assay [3], 0.208 E-score; in assay [4] it was 0.419 E-score. The binding signal in [12] came to 0.168 E-score; in [5], 0.257 E-score; in assay [6], 0.385 E-score; in assay [7], 0.251 E-score; in assay [8], 0.0561 E-score.

Consider AAGGGTAA, for which the binding signal in assay [11] stood at 0.117 E-score; in [1] it was 0.194 E-score; in assay [10], 0.127 E-score; in assay [2], 0.0999 E-score; in assay [3], 0.0524 E-score; in [4] it was 0.134 E-score. For the same sequence, the binding signal in [12] stood at 0.117 E-score; in assay [5], 0.126 E-score; in assay [13], 0.444 E-score; in assay [6] it was 0.117 E-score; in assay [7], 0.223 E-score; in assay [8] it was 0.0677 E-score.

On to ACACGATA, for which the binding signal in assay [11] was found to be 0.38 E-score; in [1], 0.127 E-score; in assay [10], 0.324 E-score; in assay [2] it was 0.261 E-score; in assay [3] it was 0.267 E-score; in assay [4] it was 0.417 E-score. The binding signal in [12] is 0.183 E-score; in assay [5], 0.27 E-score; in assay [6] it was 0.266 E-score; in assay [7], 0.273 E-score; in [8] it was 0.248 E-score.

Turning to GTTCCTTA, the binding signal was determined as 0.136 E-score in assay [11]; 0.458 E-score in assay [1]; 0.141 E-score in assay [10]; 0.0564 E-score in assay [2]; 0.151 E-score in assay [3]; 0.237 E-score in assay [4]. In addition, the binding signal in assay [12] came out at 0.117 E-score; in assay [5], 0.139 E-score; in [13] it was 0.329 E-score; in [6], 0.376 E-score; in [7] it was 0.249 E-score; in assay [8], 0.147 E-score.
